According to PubChem BioAssay (Tox21):
Inconclusive results are not listed. A call without a number means that no potency is given here. Activity calls are given as the source filed them. Unless noted, the call rests on the fitted dose curve; in most records, active means well fitted curve in the direction sought with a large enough effect; inconclusive means small, poorly fitted or top-dose-only effect, or another doubt; inactive means no such curve, though single readings can be large; an effect the other way counts as inactive or inconclusive.

Tests used:
[1] = qHTS assay to identify small molecule phospholipidosis (PLD) inducers (AID 1259344)
Summary of the method: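 HepG2 cells on collagen I, attached 4 h at 37 C, were co-treated with compound and LipidTOX Red dye for 24 h at 37 C, then fixed with paraformaldehyde plus Hoechst 33342 and imaged by high-content microscopy for phospholipid accumulation.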

[2] = biological target: Estrogen receptor (Homo sapiens) (UniProt P03372); assay: qHTS assay to identify small molecule antagonists of the estrogen receptor alpha (ER-alpha) signaling pathway using the BG1 cell line in the presence of 0.1 nM 17-beta-estradiol (AID 1259244; active means well fitted curve in the direction sought with a large enough effect in the repeat runs; an effect the other way counts as inactive or inconclusive; further: nearly all actives have a fitted effect of over 50% in size)
Sequence of Estrogen receptor (Homo sapiens) (P03372 whole entry, looked up): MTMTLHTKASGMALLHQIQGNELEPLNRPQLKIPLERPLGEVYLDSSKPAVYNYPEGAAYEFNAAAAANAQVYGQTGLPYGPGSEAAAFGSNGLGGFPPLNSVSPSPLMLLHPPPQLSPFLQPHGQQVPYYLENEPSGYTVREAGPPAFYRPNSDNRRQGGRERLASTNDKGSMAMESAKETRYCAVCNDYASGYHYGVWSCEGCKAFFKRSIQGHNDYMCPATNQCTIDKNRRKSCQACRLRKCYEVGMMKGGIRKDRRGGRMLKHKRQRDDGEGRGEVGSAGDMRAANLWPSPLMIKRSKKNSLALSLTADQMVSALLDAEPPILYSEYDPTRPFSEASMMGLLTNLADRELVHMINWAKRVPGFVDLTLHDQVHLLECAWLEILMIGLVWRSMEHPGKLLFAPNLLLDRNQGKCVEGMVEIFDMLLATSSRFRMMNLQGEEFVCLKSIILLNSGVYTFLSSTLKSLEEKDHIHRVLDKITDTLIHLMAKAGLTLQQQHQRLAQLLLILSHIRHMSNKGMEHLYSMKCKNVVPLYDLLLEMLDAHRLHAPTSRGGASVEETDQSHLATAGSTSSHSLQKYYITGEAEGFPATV
Summary of the method: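 Cells: VM7Luc4E2, endogenous ER-alpha, 4x ERE-luc stable. Pre-culture 5 d, phenol red-free, charcoal-stripped FBS. Plated 24 h, compound + E2 0.1 nM final, 22 h 37C/5% CO2. Readout ONE-Glo luminescence.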

[3] = qHTS assay to identify small molecule HDAC inhibitors - cell viability counter screen (AID 1259365; active means well fitted curve in the direction sought with a large enough effect in the repeat runs; an effect the other way counts as inactive or inconclusive; further: series mostly up to about 92 µM; nearly all actives have a fitted effect of over 50% in size)
Summary of the method: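 Luminescence from CellTiter-Glo, developed 30min at room temperature, reports viability of wild-type HCT-116 cells treated 2hr with compounds at 37 C and 5% CO2 after overnight plating.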

[4] = qHTS assay to identify small molecule agonists of the sonic hedgehog signaling (Shh) pathway (AID 1259368; calls by dose curve;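 further: NIH/3T3-derived 3T3Gli1-Luc cells carrying a stable Gli1-driven firefly luciferase reporter; series mostly up to about 92 µM; nearly all actives have a fitted effect of over 15% in size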)
Summary of the method: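 3T3Gli1-Luc (NIH/3T3 clone, stable Gli1-Luc); 4 hr pre-incubation, then cpd in DMSO 24 hr, 37 C/5% CO2; luciferase reagent 30 min RT; luminescence.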

[5] = qHTS assay to identify small molecule antagonists of the sonic hedgehog signaling (Shh) pathway (AID 1259369; calls by dose curve; further: potency means the concentration at half of the fitted maximal effect; nearly all actives have a fitted effect of over 45% in size)
Summary of the method: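 3T3Gli1-Luc, conditioned-medium-stimulated, 24hr cpd, 37C/5% CO2; Gli1-driven firefly Luc luminescence after 30min RT with luciferase reagent. Cells plated 4hr before cpd.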

[6] = biological target: Estrogen receptor beta (Homo sapiens) (UniProt Q92731); assay: qHTS assay to identify small molecule agonists of the estrogen receptor beta (ER-beta) signaling pathway (AID 1259377; active means well fitted activation curve with a large enough effect in the signal ratio in the repeat runs, not every such curve was filed as active; the % refers to the signal ratio)
Sequence of Estrogen receptor beta (Homo sapiens) (Q92731 whole entry, looked up): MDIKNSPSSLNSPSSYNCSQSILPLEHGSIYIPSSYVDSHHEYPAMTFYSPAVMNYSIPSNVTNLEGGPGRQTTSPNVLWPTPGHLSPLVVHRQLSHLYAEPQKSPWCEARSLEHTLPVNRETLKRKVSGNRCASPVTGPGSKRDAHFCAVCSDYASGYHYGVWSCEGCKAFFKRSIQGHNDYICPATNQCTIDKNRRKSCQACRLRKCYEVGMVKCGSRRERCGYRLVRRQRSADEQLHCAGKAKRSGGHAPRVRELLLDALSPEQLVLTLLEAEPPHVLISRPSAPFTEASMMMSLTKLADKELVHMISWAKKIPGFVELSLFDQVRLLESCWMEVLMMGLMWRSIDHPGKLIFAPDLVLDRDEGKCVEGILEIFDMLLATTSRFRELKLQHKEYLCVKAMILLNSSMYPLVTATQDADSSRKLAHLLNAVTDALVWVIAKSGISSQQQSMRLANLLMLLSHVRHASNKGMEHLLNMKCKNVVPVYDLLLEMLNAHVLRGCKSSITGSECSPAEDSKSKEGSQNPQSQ
Summary of the method: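 HEK293T ER-beta-UAS-bla; 2% charcoal-stripped FBS; cells pre-incubated 6 hr, compound 16 hr, 37C/5% CO2; LiveBLAzer B/G FRET substrate 2 h RT; fluorescence intensity read.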

[7] = biological target: Estrogen receptor beta (Homo sapiens) (UniProt Q92731); assay: qHTS assay to identify small molecule antagonists of the estrogen receptor beta (ER-beta) signaling pathway (AID 1259378; active means well fitted inhibition curve with a large enough effect in the signal ratio in the repeat runs, not every such curve was filed as active; the % refers to the signal ratio)
Summary of the method: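 ER-beta-UAS-bla HEK293T (GripTite) cells in 2% charcoal-stripped FBS medium were preincubated 6 hr at 37C, dosed with compound, then stimulated with 1 nM E2 (final) for 16 hr; beta-lactamase reporter read by B/G FRET fluorescence after 2 hr substrate loading.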

CON=C1C[C@]2(C[C@@H]3C[C@@H](C/C=C(\C)C[C@@H](C)/C=C/C=C4\CO[C@@H]5[C@H](O)C(C)=C[C@@H](C(=O)O3)[C@]45O)O2)O[C@H](/C(C)=C/C(C)C)[C@H]1C
Potency [1]: inactive

NC(=S)NS(=O)(=O)c1ccc(N)cc1
Potency [1]: inactive

CC(CNC(=O)c1cccnc1)NC(=O)c1cccnc1 (stereo unspecified)
Potency [1]: inactive

C[C@@H]1O[C@@H](OC[C@H]2O[C@@H](Oc3c(-c4ccc(OCCO)c(OCCO)c4)oc4cc(OCCO)cc(O)c4c3=O)[C@H](O)[C@@H](O)[C@@H]2O)[C@H](O)[C@H](O)[C@H]1O
Potency [1]: inactive

O=C1OC(=O)c2cc(-c3ccc4c(c3)C(=O)OC4=O)ccc21
Potency [2]: inactive
Potency [3]: inactive
Potency [4]: inactive
Potency [5]: 17.2 µM (active)
outcome [6]: inactive

CO/N=C(\C(=O)N[C@@H]1C(=O)N2C(C(=O)[O-])=C(C[n+]3ccc(N)n3CCO)CS[C@H]12)c1csc(N)n1
Potency [1]: inactive

O=C(O)c1ccccc1[O-].O=C(O)c1ccccc1[O-].[Zn+2]
Potency [1]: inactive

CCCCC/C=C\C=C\C(=O)OCC
Potency [2]: inactive
Potency [3]: inactive
Potency [4]: inactive
Potency [7]: inactive

CC(Cc1ccc(O)c(O)c1)C(C)Cc1ccc(O)c(O)c1 (stereo unspecified)
Potency [2]: inactive
Potency [3]: inactive
Potency [4]: inactive
Potency [5]: 13.7 µM (active)

CC[C@@H](C(=O)[C@@H](C)[C@@H](O)[C@H](C)CCc1ccc(C)c(O)c1C(=O)O)[C@H]1O[C@](CC)([C@H]2CC[C@](O)(CC)[C@H](C)O2)C[C@@H]1C
Potency [1]: inactive

C[C@@H]1C[C@H]2[C@@H]3C[C@H](F)C4=CC(=O)C=C[C@]4(C)[C@@]3(Cl)[C@@H](O)C[C@]2(C)[C@H]1C(=O)COC(=O)C(C)(C)C
Potency [1]: inactive
